This is part of a sample that, as a whole, favours compounds with a hit. Of some 83,000 tested, about 20% had one in any assay.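 Activity criterion: percent growth below 10, measured after cells in 96-well plates were exposed to a single compound concentration for 48 hours.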 A number with no mark means an inactive call. Active and inactive are the calls of the source.
test system: TK-10 renal; experiment: NCI-60 one-dose screen, 48 h (100 = growth as untreated, 0 = no growth, -100 = all killed); conditions: 10 µM unless noted

| Compound | growth |
| --- | --- |
| O=C(c1ccccc1)C1OC1C(=O)c1ccccc1 (stereo not drawn) | 36.9% |
| CC(C)=CC[C@@H]1CC2(CC=C(C)C)C(=O)C(OC3(C(=O)c4ccccc4)C(=O)C4(CC=C(C)C)C[C@@H](CC=C(C)C)C(C)(C)C(CC=C(C)C)(C4=O)C3=O)(C(=O)c3ccccc3)C(=O)C(CC=C(C)C)(C2=O)C1(C)C (stereo partly drawn) | 3.06% (active) |
| CCCCc1nc(Cl)c(C2CC(c3ccc(S(N)(=O)=O)cc3)=NN2c2ccc(C#N)cc2)[nH]1 (stereo not drawn) | 100% |
| COc1cc(Cl)cc(-c2nn(C(=O)NCCN3CCOCC3)cc2-c2ccncc2)c1 | 78% |
| O=[N+]([O-])c1ccc(N=Nc2c(NNc3ccc([N+](=O)[O-])cn3)cc(S(=O)(=O)O)c3ccccc23)nc1 | 88.4% |
| NC(=S)N1N=C(c2ccc(Cl)cc2)CC1c1cc2ccccc2[nH]c1=O (stereo not drawn) | 109% |
| NC(=O)N/N=C\c1ccc([N+](=O)[O-])o1 | 113% |
| Cc1cc(N)cc(C)c1-c1c(Br)cc(N)cc1Br | 22.3% |
| O=C1CCCN1C1CCN2CCCc3cccc1c32 (stereo not drawn) | 103% |
| CCCCCCCCCCCCCCCC1=NCCN1 | 102% |
| C=CCCCCOc1cccc(/C=C2\N=C3SCCCN3C2=O)c1 | 99.4% |
| CC(CN1CCN(CC(C)Nc2ccnc3cc(Cl)ccc23)CC1)Nc1ccnc2cc(Cl)ccc12 (stereo not drawn) | -48% (active) |
| CCN1CCN(Cc2ccc(NC(=O)Nc3ccc(-n4ccc5c(NC(=O)c6ccccc6)nccc54)cc3)cc2C(F)(F)F)CC1 | 25.5% |

From PubChem BioAssay (NCI)
